Measurements from PubChem BioAssay (EPA / NIEHS).
Activity calls are given as the source filed them. Rule for the calls: active = hit-call score of the fitted dose curve at least 0.9, where 1 is the maximum; inactive = score below 0.9.

Legend:
Settings in all cases: mRNA level, 48 h; actives raise or lower the signal
[1] = read-out: Cytochrome P450 (CYP24A1), CYP24A1 (gene 1591); test: LTEA_HepaRG_CYP24A1: Life Technologies and Expression Analysis (LTEA) Assay for Cytochrome P450 (CYP24A1) using HepaRG (AID 2283478)
Outline: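 mRNA of CYP24A1 quantified by TaqMan qRT-PCR (ACTB/GAPDH/POLR2A normalization) after 48 h chemical exposure of HepaRG cells, top concentration 100 uM, half-log steps, 0.5% DMSO vehicle, duplicates. Curves fitted bidirectionally against DMSO baseline.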

[2] = read-out: Cytochrome P450 (CYP1A2), CYP1A2 (gene 1544); test: LTEA_HepaRG_CYP1A2: Life Technologies and Expression Analysis (LTEA) Assay for Cytochrome P450 (CYP1A2) using HepaRG (AID 2283479)
Outline: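 CYP1A2 transcript measured by TaqMan qRT-PCR against three housekeeping genes after 48-hour chemical exposure of HepaRG cells. Eight-point half-log series topping at 100 uM in 0.5% DMSO, duplicates; gain or loss fitted relative to vehicle.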

[3] = read-out: cysteine-aspartic acid protease (CASP8), CASP8 (gene 841); test: LTEA_HepaRG_CASP8: Life Technologies and Expression Analysis (LTEA) Assay for cysteine-aspartic acid protease (CASP8) using HepaRG (AID 2283480)
Outline: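 CASP8 transcript measured by TaqMan qRT-PCR with ACTB/GAPDH/POLR2A normalization, after 48 h chemical exposure of HepaRG cells in serum-free induction medium. Eight concentrations, top 100 uM, half-log steps, 0.5% DMSO vehicle; fits in both directions versus DMSO.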

[4] = read-out: Cytochrome P450 (CYP2B6), CYP2B6 (gene 1555); test: LTEA_HepaRG_CYP2B6: Life Technologies and Expression Analysis (LTEA) Assay for Cytochrome P450 (CYP2B6) using HepaRG (AID 2283481)
Outline: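 CYP2B6 transcript level quantified by qRT-PCR against three housekeeping genes, fitted bidirectionally relative to DMSO. HepaRG cultures received chemicals for 48 h, 8-point half-log series from 100 uM in 0.5% DMSO, duplicate wells, serum-free induction medium.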

CYP2C8 (gene 1558) = test: LTEA_HepaRG_CYP2C8: Life Technologies and Expression Analysis (LTEA) Assay for CYP2C8 using HepaRG (AID 2283483)
Outline: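 CYP2C8 expression measured by TaqMan qRT-PCR and normalized to three housekeeping genes. HepaRG cultures were treated for 48 h with an eight-point half-log series topping at 100 uM, vehicle 0.5% DMSO, duplicates; fitted both directions against DMSO.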

CYP2C9 (gene 1559) = test: LTEA_HepaRG_CYP2C9: Life Technologies and Expression Analysis (LTEA) Assay for CYP2C9 using HepaRG (AID 2283484)
Outline: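 CYP2C9 transcript level, quantified by TaqMan qRT-PCR against three housekeeping genes, was fitted bidirectionally relative to 0.5% DMSO. HepaRG cultures were treated 48 h, in duplicate, at eight half-log concentrations topping at 100 uM.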

CYP2E1 (gene 1571) = test: LTEA_HepaRG_CYP2E1: Life Technologies and Expression Analysis (LTEA) Assay for CYP2E1 using HepaRG (AID 2283485)
Outline: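 CYP2E1 transcript measured by Fluidigm qRT-PCR against three housekeeping genes in human HepaRG cells treated 48 h (top 100 uM, half-log steps, 0.5% DMSO vehicle). Gain or loss fitted relative to DMSO baseline.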

CYP4A11 (gene 1579) = test: LTEA_HepaRG_CYP4A11: Life Technologies and Expression Analysis (LTEA) Assay for CYP4A11 using HepaRG (AID 2283486)
Outline: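 Readout is CYP4A11 transcript level by qRT-PCR, normalized to three housekeeping genes and fitted bidirectionally against 0.5% DMSO. Human HepaRG cells were treated 48 h, in duplicate, with an 8-point half-log series topping at 100 uM.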

[5] = read-out: Cytochrome P450 3A4 (Homo sapiens) (UniProt P08684); test: LTEA_HepaRG_CYP3A4: Life Technologies and Expression Analysis (LTEA) Assay for CYP3A4 using HepaRG (AID 2283487)
Outline: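 Differentiated HepaRG cells in serum-free induction medium exposed in duplicate for 48 h to 8 half-log concentrations up to 100 uM in 0.5% DMSO. CYP3A4 mRNA measured by qRT-PCR normalized to ACTB, GAPDH and POLR2A; bidirectional fit versus DMSO.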

[6] = read-out: Pro-epidermal growth factor (Homo sapiens) (UniProt P01133); test: LTEA_HepaRG_EGF: Life Technologies and Expression Analysis (LTEA) Assay for Epidermal growth factor (EGF) using HepaRG (AID 2283489)
Outline: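 EGF transcript measured by Fluidigm TaqMan qRT-PCR with three housekeeping genes for normalization, 48 h after dosing HepaRG cultures in duplicate (top 100 uM, half-log steps, 0.5% DMSO vehicle). Gain or loss relative to DMSO fitted.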

[7] = read-out: Early growth response protein 1 (EGR1) transcription factor, EGR1 (gene 1958); test: LTEA_HepaRG_EGR1: Life Technologies and Expression Analysis (LTEA) Assay for Early growth response protein 1 (EGR1) transcription factor using HepaRG (AID 2283490)
Outline: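 EGR1 transcript levels quantified by qRT-PCR (Fluidigm arrays) against three housekeeping genes after 48 h chemical exposure of HepaRG cells. Eight-point half-log series topping at 100 uM, 0.5% DMSO vehicle, analyzed for gain or loss.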

[8] = read-out: Ezrin (EZR), EZR (gene 7430); test: LTEA_HepaRG_EZR: Life Technologies and Expression Analysis (LTEA) Assay for Ezrin (EZR) using HepaRG (AID 2283491)
Outline: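 Differentiated human HepaRG cells, 48 h after plating, were exposed in serum-free induction medium for 48 hours to eight half-log concentrations up to 100 uM in 0.5% DMSO. EZR mRNA was measured by TaqMan qRT-PCR, normalized to ACTB, GAPDH and POLR2A, and fitted bidirectionally against DMSO.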

[9] = read-out: Cytochrome P450 3A7 (Homo sapiens) (UniProt P24462); test: LTEA_HepaRG_CYP3A7: Life Technologies and Expression Analysis (LTEA) Assay for CYP3A7 using HepaRG (AID 2283492)
Outline: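 CYP3A7 transcript measured by qRT-PCR (ACTB, GAPDH, POLR2A normalization) after 48 h chemical exposure of HepaRG cells in duplicate. Eight half-log concentrations, maximum 100 uM, 0.5% DMSO vehicle; bidirectional curve fitting against DMSO baseline.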

CYP3A5 (gene 1577) = test: LTEA_HepaRG_CYP3A5: Life Technologies and Expression Analysis (LTEA) Assay for CYP3A5 using HepaRG (AID 2283493)
Outline: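 mRNA levels were quantified by qRT-PCR on Fluidigm arrays and normalized to three housekeeping genes. Differentiated HepaRG cells received 48 h exposure (top 100 uM, half-log steps, 0.5% DMSO vehicle, duplicate); bidirectional fitting versus DMSO.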

[10] = read-out: Fatty Acid-Binding Protein 1 (FABP1), FABP1 (gene 2168); test: LTEA_HepaRG_FABP1: Life Technologies and Expression Analysis (LTEA) Assay for Fatty Acid-Binding Protein 1 (FABP1) using HepaRG (AID 2283494)
Outline: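 FABP1 expression by TaqMan qRT-PCR, normalised to three housekeeping genes, in HepaRG cells after 48 h chemical treatment. Eight-point half-log series topping at 100 uM in 0.5% DMSO, duplicates; gain or loss fitted relative to vehicle.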

[11] = read-out: Cytochrome P450 4A22 (Homo sapiens) (UniProt Q5TCH4); test: LTEA_HepaRG_CYP4A22: Life Technologies and Expression Analysis (LTEA) Assay for Cytochrome P450 4A22 (CYP4A22) using HepaRG (AID 2283495)
Outline: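 Gene expression measured by qRT-PCR against three housekeeping genes (ACTB, GAPDH, POLR2A), with gain or loss fitted relative to 0.5% DMSO vehicle. HepaRG cultures received 48 h chemical treatment, top concentration 100 uM, half-log steps, duplicate wells.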

[12] = read-out: Cytochrome P450 7A1 (Homo sapiens) (UniProt P22680); test: LTEA_HepaRG_CYP7A1: Life Technologies and Expression Analysis (LTEA) Assay for Cytochrome P450 7A1 (CYP7A1) using HepaRG (AID 2283496)
Outline: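 HepaRG, 48 h exposure, 8-pt half-log series from 100 uM, 0.5% DMSO vehicle, duplicates. Readout: TaqMan qRT-PCR mRNA vs three housekeeping genes; bidirectional curve fit against DMSO baseline.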

[13] = read-out: Glutathione S-Transferase (GSTA2), GSTA2 (gene 2939); test: LTEA_HepaRG_GSTA2: Life Technologies and Expression Analysis (LTEA) Assay for Glutathione S-Transferase (GSTA2) using HepaRG (AID 2283497)
Outline: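 GSTA2 transcript levels came from Fluidigm TaqMan qRT-PCR normalized to three housekeeping genes, fitted in both directions against DMSO. HepaRG cultures received chemicals for 48 h in serum-free induction medium (0.5% DMSO), 8 half-log concentrations up to 100 uM, duplicate.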

[14] = read-out: Cytochrome P450 2C19 (Homo sapiens) (UniProt P33261); test: LTEA_HepaRG_CYP2C19: Life Technologies and Expression Analysis (LTEA) Assay for CYP2C19 using HepaRG (AID 2283482)
Outline: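 CYP2C19 transcript levels by qRT-PCR, normalized to three housekeeping genes, in HepaRG cells after 48 h chemical exposure. Eight-point half-log series topping at 100 uM, 0.5% DMSO vehicle. Increases and decreases both fitted against DMSO.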

Cytochrome P450 3A7 (Homo sapiens), sequence (P24462 whole entry, looked up): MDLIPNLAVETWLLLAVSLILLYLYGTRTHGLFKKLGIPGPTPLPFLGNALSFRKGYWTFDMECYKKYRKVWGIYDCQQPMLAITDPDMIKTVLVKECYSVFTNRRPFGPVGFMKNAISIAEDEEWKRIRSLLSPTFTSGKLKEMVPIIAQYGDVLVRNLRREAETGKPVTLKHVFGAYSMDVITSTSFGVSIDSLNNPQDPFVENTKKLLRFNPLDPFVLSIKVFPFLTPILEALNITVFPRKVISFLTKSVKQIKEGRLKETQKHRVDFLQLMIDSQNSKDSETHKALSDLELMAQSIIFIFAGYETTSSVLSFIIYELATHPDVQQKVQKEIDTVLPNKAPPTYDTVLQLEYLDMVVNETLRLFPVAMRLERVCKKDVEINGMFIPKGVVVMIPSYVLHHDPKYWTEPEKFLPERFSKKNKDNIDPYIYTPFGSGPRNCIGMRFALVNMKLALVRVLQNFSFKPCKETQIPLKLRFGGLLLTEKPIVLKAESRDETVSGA
Cytochrome P450 3A4 (Homo sapiens), sequence (P08684 whole entry, looked up): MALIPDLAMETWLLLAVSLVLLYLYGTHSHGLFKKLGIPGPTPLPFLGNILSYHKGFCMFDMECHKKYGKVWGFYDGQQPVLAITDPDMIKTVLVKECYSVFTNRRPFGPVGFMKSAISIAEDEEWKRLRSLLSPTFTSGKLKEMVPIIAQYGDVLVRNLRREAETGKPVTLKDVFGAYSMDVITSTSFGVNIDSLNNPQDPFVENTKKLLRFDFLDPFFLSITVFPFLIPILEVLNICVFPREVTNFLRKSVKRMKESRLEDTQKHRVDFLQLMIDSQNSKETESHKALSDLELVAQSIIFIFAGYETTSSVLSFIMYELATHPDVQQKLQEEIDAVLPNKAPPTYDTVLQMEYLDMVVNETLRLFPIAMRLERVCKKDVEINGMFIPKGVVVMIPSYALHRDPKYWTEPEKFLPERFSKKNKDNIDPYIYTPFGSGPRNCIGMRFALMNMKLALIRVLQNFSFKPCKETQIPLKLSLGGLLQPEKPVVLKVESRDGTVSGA
Cytochrome P450 2C19 (Homo sapiens), sequence (P33261 whole entry, looked up): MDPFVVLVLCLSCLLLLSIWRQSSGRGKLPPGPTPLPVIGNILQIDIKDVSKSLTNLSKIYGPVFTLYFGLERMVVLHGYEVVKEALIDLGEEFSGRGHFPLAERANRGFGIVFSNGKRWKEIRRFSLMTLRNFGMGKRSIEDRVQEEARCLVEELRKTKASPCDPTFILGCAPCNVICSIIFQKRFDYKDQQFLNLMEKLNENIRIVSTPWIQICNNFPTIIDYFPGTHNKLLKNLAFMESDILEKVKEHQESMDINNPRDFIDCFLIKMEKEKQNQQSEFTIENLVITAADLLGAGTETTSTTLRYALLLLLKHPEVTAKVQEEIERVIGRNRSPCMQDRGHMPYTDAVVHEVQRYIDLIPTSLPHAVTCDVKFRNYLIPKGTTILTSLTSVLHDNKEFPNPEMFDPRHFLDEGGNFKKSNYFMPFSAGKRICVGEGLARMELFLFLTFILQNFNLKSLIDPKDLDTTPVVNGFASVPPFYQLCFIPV

CC(C)CCCCCCc1ccc(O)cc1
outcome [1]: inactive | outcome [2]: inactive | outcome [3]: inactive | outcome [4]: inactive | outcome (CYP2C8 (gene 1558)): inactive | outcome (CYP2C9 (gene 1559)): inactive | outcome (CYP2E1 (gene 1571)): inactive | outcome (CYP4A11 (gene 1579)): inactive | AC50 [5]: 50 µM (active) | outcome [6]: inactive | outcome [7]: inactive | outcome [8]: inactive | outcome [9]: inactive | outcome (CYP3A5 (gene 1577)): inactive | outcome [10]: inactive | outcome [11]: inactive | outcome [12]: inactive | outcome [13]: inactive

CC(C)(C)[C@@H](O)[C@@H](Cc1ccc(Cl)cc1)n1cncn1
outcome [1]: inactive | AC50 [2]: 50 µM (active) | outcome [3]: inactive | AC50 [4]: 3.37 µM (active) | outcome (CYP2C8 (gene 1558)): inactive | outcome (CYP2C9 (gene 1559)): inactive | AC50 (CYP2E1 (gene 1571)): 50 µM (active) | AC50 (CYP4A11 (gene 1579)): 50 µM (active) | AC50 [5]: 7.74 µM (active) | outcome [6]: inactive | outcome [7]: inactive | outcome [8]: inactive | AC50 [9]: 5.85 µM (active) | outcome (CYP3A5 (gene 1577)): inactive | AC50 [10]: 50 µM (active) | AC50 [11]: 27.8 µM (active) | outcome [12]: inactive | outcome [13]: inactive

CCCCCCC(C)OC(=O)COc1nc(F)c(Cl)c(N)c1Cl (configuration not stated)
outcome [1]: inactive | outcome [2]: inactive | AC50 [4]: 50 µM (active) | outcome [14]: inactive | outcome (CYP2C8 (gene 1558)): inactive | outcome (CYP2E1 (gene 1571)): inactive | outcome (CYP4A11 (gene 1579)): inactive | outcome [6]: inactive | outcome [7]: inactive | outcome [8]: inactive | outcome [9]: inactive | outcome (CYP3A5 (gene 1577)): inactive | outcome [10]: inactive | outcome [11]: inactive | outcome [12]: inactive | outcome [13]: inactive
